# The list is not random: actives were taken first. Their share in the collection is about 2.9%.
# HEK293 tox – cytotoxic in the GLP-1 receptor inverse agonist counter-screen; 410,000 compounds, 0.13% hits; HEK293 cAMP-luciferase reporter cells, luminescence, 24 h; Potency, µM (doses to about 38.3 µM), for the others: at the top dose activity change, negative = inhibition, most hits filed as inhibitors;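 further: loss of luciferase light is scored as toxicity; potency means the concentration at half of the fitted maximal effect; on the % scale 0 is the no-effect control and ±100 the full control effect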
#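 A 23 nL compound transfer followed 12 hours of cell culture at 37 deg C; exposure then lasted 24 hr. Luciferase assay detection reagent was dispensed and plates read for luminescence after a 12 min room-temperature wait.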
# GLP-1R agonist – GLP-1 receptor (human) agonism. Potency, µM (titrated, usually from 45.6 µM), for inactives: at the highest dose activation, hits mostly activators. 380,000 compounds, 0.007% hits. AID 624172. HEK293 GLP-1R CRE-luciferase, luminescence, 4-6 h; cells express a hypersensitive GLP-1R form. P43220; further: potency means the concentration at half of the fitted maximal effect; % of control where 0% means no effect
# Target sequence (P43220 whole entry, looked up): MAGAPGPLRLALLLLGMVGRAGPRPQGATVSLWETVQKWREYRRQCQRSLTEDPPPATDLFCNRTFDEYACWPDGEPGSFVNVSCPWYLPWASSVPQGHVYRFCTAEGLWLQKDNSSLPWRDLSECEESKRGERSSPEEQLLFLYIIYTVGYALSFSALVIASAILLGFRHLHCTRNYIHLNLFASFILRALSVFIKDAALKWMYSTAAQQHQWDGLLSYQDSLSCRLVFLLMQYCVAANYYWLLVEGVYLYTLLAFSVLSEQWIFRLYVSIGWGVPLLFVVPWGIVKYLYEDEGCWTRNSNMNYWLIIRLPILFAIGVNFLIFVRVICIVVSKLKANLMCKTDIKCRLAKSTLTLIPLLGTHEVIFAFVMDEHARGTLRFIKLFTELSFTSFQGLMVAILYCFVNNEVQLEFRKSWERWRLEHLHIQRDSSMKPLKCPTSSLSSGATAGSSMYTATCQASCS
# LDHA block – blocks human lactate dehydrogenase A | P00338 | activity change, % (values are at about 110 or 230 µM) | purified LDHA, NADH/diaphorase-resazurin fluorescence; hits give low values | AID 1347041 | 480,000 compounds, 0.15% hits; in the data active means activity change below about -30%; inconclusive means mostly about -25% to -30%;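 further: plate controls were DMSO wells for no effect and wells without enzyme for full effect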
#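 Remaining NADH was detected by diaphorase (0.133 mg/mL) converting 37 µM resazurin to fluorescent resorufin, read at 0 and 20 minutes. The preceding 5-minute room-temperature reaction used 2 nM LDHA, 0.2 mM sodium pyruvate and 0.06 mM NADH at pH 7.4.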
# GLP1R inv ag – GLP-1 receptor (human) inverse agonism. HEK293 GLP-1R CRE-luciferase, luminescence, 24 h; GLP-1R form is constitutively active. Potency, µM (highest dose often 38.3 µM), for the others: at the top dose activity change, negative = inhibition, hits mostly inhibitors. 410,000 compounds, 1.6% hits; further: potency means the concentration at half of the fitted maximal effect; on the % scale 0 is the no-effect control and ±100 the full control effect; nearly all actives have a fitted effect of over 55% in size
#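 Using stably transfected HEK293 (constitutively active GLP-1R, cAMP-luciferase reporter), compounds were incubated 24 hr and luciferase measured by luminescence.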
# ClpP mod – qHTS Assay for Activators of ClpP | ATP-dependent Clp protease proteolytic subunit (Bacillus subtilis (strain 168)), P80244 | purified B. subtilis ClpP, FRET peptide cleavage, 20 min | Potency, µM (doses to about 57.5 µM), for the others: at the top dose activity change, negative = active | 340,000 compounds, 1.9% hits | AID 651965, 2013; active means well fitted falling curve with a large enough effect; inconclusive means small, poorly fitted or top-dose-only effect; inactive means no such curve, though single readings can be large or run the other way; further: potency means the concentration at half of the fitted maximal effect; the source files actives as falling curves though it sought activators and does not explain the sign; nearly all actives have a fitted effect of over 65% in size
# Target sequence (P80244 whole entry, looked up): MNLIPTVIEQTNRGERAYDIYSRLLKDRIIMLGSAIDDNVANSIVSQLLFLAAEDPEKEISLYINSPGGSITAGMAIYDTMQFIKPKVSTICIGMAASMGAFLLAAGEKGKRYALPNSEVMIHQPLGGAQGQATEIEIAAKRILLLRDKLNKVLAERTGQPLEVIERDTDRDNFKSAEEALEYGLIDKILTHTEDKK
#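 Buffer: 100 mM Tris/HCl pH8, 100 mM KCl, 0.05% low protease BSA, 2.5% glycerol, 0.01% Tween-20. ClpP 10 microg/mL final; 20 min RT; delta FRET normalized to ADEP and DMSO controls.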
# p53 reactivation – re-activators of mutant p53; H1299 p53-A138V BP100-luciferase reporter, luminescence, 24 h; Potency, µM (series often up to 92.2 µM), for inactives: at the top dose activity change, positive = activation, usual class: activators; 320,000 compounds, 0.063% hits; further: potency means the concentration at half of the fitted maximal effect; % of control where 0% means no effect; nearly all actives have a fitted effect of over 45% in size
#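 H1299 (p53-null), stable ts p53-A138V + BP100-Luc; 1000 cells/well, Opti-MEM/10% FBS; cpd 4 pt, 1:5; 24 h, 37 deg C, 5% CO2; detection reagent 10 min RT; luminescence.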
# * = called active by the depositor; ? = inconclusive; . = no result shown; ! = a repeat was not active; [ ] = dose if it differs, or a comment. Unless noted, the call rests on the fitted dose curve; in most records, active means well fitted curve in the direction sought with a large enough effect; inconclusive means small, poorly fitted or top-dose-only effect, or another doubt; inactive means no such curve, though single readings can be large; an effect the other way counts as inactive or inconclusive.
SMILES,HEK293 tox,GLP-1R agonist,LDHA block,GLP1R inv ag,ClpP mod,p53 reactivation
COc1cc(SC)ccc1C(=O)Nc1ccc(Br)cn1,2.5%,-6.3%,-1.4,?,-7.0%,-10.0%
Cc1ccccc1C(=O)Nc1cccc(NC(=O)c2ccc(F)cc2)c1,1.0%,9.6%,-5.4,10µM*,.,-0.9%
Cc1cc(C(=O)COC(=O)c2ccc(O)cc2)c(C)n1Cc1ccco1,9.2%,-4.6%,-0.5,?,1.3%,?
CC(C)C(c1nnnn1Cc1ccccc1)N(CCCO)Cc1cc2cc3c(cc2[nH]c1=O)OCO3 (centres undefined),49.9%,4.0%,2.0,26.7%,31.6µM*,2.9%
Cc1cc(C)c2[nH]c(O)c(N=NC(=S)NCC3CCCO3)c2c1 (centres undefined),8.91µM*,10.8%,-3.8,?,1.3%,1.4%
CC(C)CC(NS(=O)(=O)c1ccc2c(c1)oc(=O)n2C)C(=O)NCc1cccnc1 (centres undefined),21.8%,-2.7%,-7.3,-3.1%,-0.1%,4.9%
Cc1ccc(NS(=O)(=O)c2ccc(C(=O)N3CCCN(C)CC3)cc2)cc1,-0.4%,-0.2%,-8.8,5.62µM*,-2.5%,-0.8%
O=[N+]([O-])c1cccc(CSc2cccc[n+]2[O-])c1,-8.0%,0.7%,-0.5,11.0%,-1.8%,2.7%
Cc1ccccc1C(=O)N1c2ccccc2OCC1C(C)(C)C (centres undefined),-6.8%,2.4%,0.9,?,0.2%,-4.8%
COc1ccc(S(=O)(=O)n2ccc(C(C)Oc3ccc(-c4ccccc4)c(F)c3)n2)cc1 (centres undefined),-0.2%,4.4%,5.8,8.91µM*,-0.5%,4.9%
Cc1cccc(NC(=O)N2C3CCCC2CC(NC(=O)C2CC2)C3)c1 (centres undefined),9.8%,0.2%,0.5,2.0%,.,-3.7%
COc1ccc(-c2cc([C@H]3[C@@H]4C=CCC[C@@]4(C)C(=O)N3Cc3ccccc3)ccc2F)cc1,4.1%,5.6%,0.4,10µM*,-23.1%,0.8%
CC1C(c2ccccc2)OCCN1C=NC#N (centres undefined),-2.1%,7.4%,-4.9,2.1%,-1.4%,.
CCc1ccc2[nH]c(=O)c(CN(Cc3ccccc3)Cc3nnnn3Cc3ccccc3)cc2c1,.,.,4.1,.,25.1µM*,.
Cc1ccc(N2C(=O)CC(N3CCN(c4ccc(F)cc4)CC3)C2=O)c(C)c1 (centres undefined),-22.1%,-1.3%,-0.2,-29.0%,.,.
c1ccc(N2CCN(c3nc(N4CCCCC4)c4nccnc4n3)CC2)cc1,.,.,6.0,.,.,.
Cc1ccc(-n2nc(C)c(NC(=O)COC(=O)c3ccccc3NCCO)c2C)cc1,-2.7%,-3.1%,-6.2,-19.8%,28.2µM*,-2.4%
COC(=O)c1ccc2nc(-c3cccc(N)c3)cn2c1,-4.0%,-5.4%,1.1,5.62µM*,.,-8.8%
Oc1cc(C2CCCCC2)ccc1C1CCCCC1,.,.,-0.1,.,.,.
O=C(NCc1ccc(F)cc1)C1CCN(S(=O)(=O)c2ccc(Br)s2)CC1,-6.8%,6.1%,-4.4,10µM*,.,-4.0%
COc1ccc(N=C(c2ccccc2)c2c(C)[nH]n(-c3ccccc3)c2=O)c(OC)c1,9.6%,10.2%,-2.3,7.94µM*,.,-2.2%
O=C(O)CSc1nnc(-c2cc3ccccc3o2)n1-c1ccccc1,2.6%,-19.9%,-7.1,9.3%,22.4µM*,26.5%
COC(=O)[C@@]12C[C@@H](CC(=O)NCc3ccccc3)C(=O)N(Cc3ccccc3)C1=CCC(C)(C)C2,-18.7%,.,0.4,11.2µM*,0.5%,.
O=C(CCn1c(=O)c2ccccc2n(Cc2cccc([N+](=O)[O-])c2)c1=O)N1CCc2ccccc2C1,1.9%[1.53 µM],-3.9%,-1.8,-17.4%,25.1µM*,-3.6%
Cc1ccc(Cl)cc1NC(=O)Cn1nnc2sc3c(c2c1=O)CCC(C(C)(C)C)C3 (centres undefined),5.6%,.,-2.2,-7.7%,-5.9%,.
SMILES,HEK293 tox,GLP-1R agonist,LDHA block,GLP1R inv ag,ClpP mod,p53 reactivation
CC(=O)c1cc(C(=O)Nc2ccc3ccccc3c2)c(C)o1,-1.7%,11.8%,7.0,1.9%,.,6.8%
CCOC(=O)CC(=O)CSc1nc(-c2ccc3c(c2)OCO3)cc(C(F)(F)F)c1C#N,195.7%,-11.7%,2.0,0.0%,20µM*,2.4%
CCc1ccc(C(=O)CSc2n[nH]c(C)n2)cc1,-12.8%,-9.9%,-2.4,0.0%,0.5%,?
CN(CC(=O)Nc1ccc(Cl)cc1)CC(=O)Nc1ccc(C(N)=O)cc1,0.1%,2.4%,0.5,6.8%,1.9%,-5.4%
COc1cccc2cc(-c3nc(Nc4cccc(C)c4C)sc3C)c(=O)oc12,0.8%,.,-1.1,10µM*,1.4%,.
CN(Cc1cccs1)C(=O)c1ccc(S(=O)(=O)N2CCCCC2)cc1,9.1%,14.4%,-4.8,-21.9%,-0.4%,-5.5%
CC(=O)Nc1cccc(-c2cn3ccc(C)cc3n2)c1,3.9%,4.4%,-1.4,13.7%,3.5%,2.3%
COC(=O)c1cccc(S(=O)(=O)N(Cc2ccco2)Cc2cc3ccc(OC)cc3[nH]c2=O)c1,-5.6%,-1.9%,-3.2,5.9%,?,-4.2%
CC(C)(C)n1nnnc1C(c1cc2cc3c(cc2[nH]c1=O)OCCO3)N1CCSCC1 (centres undefined),-6.3%,0.8%,-3.0,36.8%,25.1µM*,-12.1%
O=C1C2C3C=CC(C3)C2C(=O)N1c1ccc(-c2nc3ccccc3o2)cc1 (centres undefined),-8.0%,-5.7%,-0.8,16.1%,6.31µM*,.
CCN(c1ccccc1)S(=O)(=O)c1ccc(NCC2COc3ccccc3O2)nc1 (centres undefined),-8.7%,4.5%,7.7,5.01µM*,-11.4%,-1.3%
COc1ccc(OCc2ccc(-c3nc(C#N)c(N4CCC(C)CC4)o3)o2)cc1,14.8%,.,-11.3,?,25.1µM*,.
O=C(CCCCCNC(=O)N1CCn2c1nc1ccccc12)NCc1ccc(Cl)cc1,-1.9%,10.6%,0.9,?,0.8%,-5.1%
S=C(NCc1ccccc1)NCc1ccccc1,1.0%,-3.3%,-3.4,-5.2%,0.6%,-3.2%
Cc1ccc(N(C)C(CNS(=O)(=O)c2ccccc2)c2ccccc2)cc1 (centres undefined),2.5%,.,-0.9,10µM*,-6.1%,.
CC(C)Cn1c(/C=C/c2ccccc2)nc2ccccc21,-16.5%,14.3%,0.5,?,7.08µM*,?
C/C(=N\NC(=O)c1nnn(-c2nonc2N)c1C)c1ccc(OCc2ccccc2)cc1,-5.5%,-7.2%,-7.7,-1.1%,2.2%,?
Oc1[nH]c2c(Cl)cc(Cl)cc2c1N=NC(=S)NCC1CCCO1 (centres undefined),3.98µM*,10.7%,0.3,?,0.6%,-20.8%
O=c1c2ccccc2nc2n1CCCS2,2.1%,3.8%,-0.2,2.0%,-5.5%,8.6%
NNC(=O)CSCc1nc(-c2ccccc2)cs1,4.5%,2.2%,1.7,-18.6%,-0.6%,-0.7%
CN(c1ccccc1)S(=O)(=O)c1cccc(NC(=O)CCNC(=O)c2ccccc2)c1,-1.6%,1.7%,1.0,-28.6%,-1.2%,-1.2%
